Results reported in PubChem BioAssay (EPA / NIEHS).
Inconclusive results are not listed. Active and inactive are the calls of the source. Rule for the calls: active = hit-call score of the fitted dose curve at least 0.9, where 1 is the maximum; inconclusive = response in the unintended direction; inactive = score below 0.9.

The compounds below were run against Glucocorticoid receptor (Homo sapiens) (UniProt P04150) (assay: ATG_GR_TRANS: Attagene TRANS-FACTORIAL HepG2 Assay for human Glucocorticoid Receptor (GR) (AID 2282978;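 note: activators score as hits since higher reporter transcript over DMSO is fitted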)). Conditions: HepG2 Attagene TRANS GR reporter, mRNA transcription.
Chain of Glucocorticoid receptor (Homo sapiens) (P04150 whole entry, looked up): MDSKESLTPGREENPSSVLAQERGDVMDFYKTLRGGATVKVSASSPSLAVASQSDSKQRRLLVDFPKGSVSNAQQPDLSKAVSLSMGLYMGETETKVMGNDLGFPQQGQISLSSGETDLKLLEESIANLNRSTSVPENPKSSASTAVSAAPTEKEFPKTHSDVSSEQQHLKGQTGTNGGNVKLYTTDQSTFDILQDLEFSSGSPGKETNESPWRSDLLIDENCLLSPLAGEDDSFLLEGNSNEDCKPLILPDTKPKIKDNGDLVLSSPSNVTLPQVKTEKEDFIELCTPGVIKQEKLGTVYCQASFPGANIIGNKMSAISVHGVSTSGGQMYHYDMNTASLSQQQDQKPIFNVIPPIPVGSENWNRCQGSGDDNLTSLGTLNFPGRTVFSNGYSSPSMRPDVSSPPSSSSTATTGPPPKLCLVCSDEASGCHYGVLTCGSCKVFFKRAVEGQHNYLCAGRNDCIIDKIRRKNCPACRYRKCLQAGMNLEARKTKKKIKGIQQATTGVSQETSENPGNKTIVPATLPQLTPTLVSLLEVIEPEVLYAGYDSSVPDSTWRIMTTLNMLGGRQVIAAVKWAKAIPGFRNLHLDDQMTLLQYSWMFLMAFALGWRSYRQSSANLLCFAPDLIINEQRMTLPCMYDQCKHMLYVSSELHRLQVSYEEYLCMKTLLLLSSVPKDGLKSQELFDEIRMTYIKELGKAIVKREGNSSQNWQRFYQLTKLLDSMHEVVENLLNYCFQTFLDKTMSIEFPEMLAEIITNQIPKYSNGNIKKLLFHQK
Procedure: ATG_TRANS is a cell-based, multiplexed-readout assay that uses HepG2, a human liver cell line, with measurements taken at 24 hours after chemical dosing in a 24-well plate.ATG_GR_TRANS is one of 30 assay component(s) measured or calculated from the ATG_TRANS assay. It is designed to make measurements of mRNA induction, a form of inducible reporter, as detected with fluorescence intensity signals by Reverse transcription polymerase chain reaction (RT-PCR) and Capillary electrophoresis technology.Data from the assay component ATG_GR_TRANS was analyzed into 1 assay endpoint. This assay endpoint, ATG_GR_TRANS, was analyzed in the positive analysis fitting direction relative to DMSO as the negative control and baseline of activity. Using a type of inducible reporter, measures of mRNA for gain-of-signal activity can be used to understand the reporter gene at the transcription factor-level as they relate to the gene NR3C1. Furthermore, this assay endpoint can be referred to as a primary readout, because this assay has produced multiple assay endpoints where this one serves a reporter gene function. To generalize the intended target to other relatable targets, this assay endpoint is annotated to the nuclear receptor intended target family, where the subfamily is steroidal.
Human liver HepG2 cells are transiently transfected with multiple reporter transcription units (MRTUs) in 6-well plates using FuGene 6 reagent (Roche; 3 ml FuGene/1 mg DNA). The MRTU constructs are regulated by a cis-regulating element (promoter). […] A major difference between the CIS and TRANS system is that in CIS activities of endogenous TFs are measured, whereas the TRANS assay evaluates changes in activities of exogenous, chimeric NR-Gal4 proteins. […] At the end of 24 hour incubation, total RNA was isolated using TriZol reagent (Invitrogen). The isolated RNA is then reverse-transcribed using oligo(dT) primer and Mo-MLV reverse transcriptase (Invitrogen) with DNAse I (Ambion) treatment for 30 min. The one-tenth of the produced cDNA was amplified by PCR using Taq DNA polymerase (Invitrogen) and two reporter sequence-specific primers. The PCR products were fluorescently labeled by primer extension with 6-arboxyfluorescein (6-FAM) 5'-labeled reporter sequence-specific primer (2 min at 95 C, 20 s at 68 C and 10 min at 72 C) and these products were digested with 5U of HpaI (New England Biolabs) for 2h at 37 C. The fragments were purified using Qiaquick PCR columns (Qiagen), analyzed on an ABI 3130xL genetic analyzer (Applied Biosystems) with peak positions identified by using a set of X-rhodamine (ROX)-labeled MapMarker1000 molecular weight standards (BioVentures). The raw capillary electrophoresis data was processed using Attagraph software (Attagene).

outcome, inactive:
c1ccc(-c2ccccn2)nc1
CCCCCCCC/C=C\CCCCCCCC(=O)OCCO
O=C1c2cccc(O)c2C(=O)c2c(O)cc(CO)cc21
O=C(Nc1cccc(C(F)(F)F)c1)c1cc(Br)cc(Br)c1O
CC(=O)[C@H]1[C@H](C#N)C[C@H]2[C@@H]3CC=C4C[C@@H](O)CC[C@]4(C)[C@H]3CC[C@@]21C
O=c1c2ccccc2oc2ccccc12
CC(C)CCCCCOC(=O)CCS
CC(C)(C)c1n[nH]c(=O)n(N)c1=O
NNC(=O)c1cccc(C(=O)NN)c1
O=C(O)CC(C(=O)O)C(CC(=O)O)C(=O)O (stereo not given)
C[Si](C)O[Si](C)(C)O[Si](C)(C)O[Si](C)C
CCOC(F)(F)C(F)(F)C(F)(F)C(F)(F)F
CCOC(=O)CC(C(C)=O)C(C)=O
COC(=O)/C=C\C(=O)O
COCCOCCOCCOCCOC
Cc1ccc(N)c([N+](=O)[O-])c1
CC(=O)Nc1ccc2c(c1)Cc1cc(NC(C)=O)ccc1-2
CC(=O)OC(C)C
CCCCCCCC[N+](C)(CCCCCCCC)CCCCCCCC
OCCNCc1ccccc1
C[C@]12CCC(=O)C=C1CC[C@@H]1[C@@H]2C(=O)C[C@@]2(C)[C@H]1CC[C@]2(O)C(=O)CO
CCCCCc1ccc(Cl)cc1
CC=CCO
C=CC=CC=CCCCCC
C=CC(=O)OCCOC1C2CCC1C1CC=CC12 (stereo not given)
CC1OC1C1CCC2(C)OC2C1 (stereo not given)
O=C(O)CCCCCCCCCC(=O)O
Nc1ccc2cc3ccccc3cc2c1
O=C1CC2CC1C1CCCC21 (stereo not given)
CC1(C)S[C@@H]2[C@H](NC(=O)COc3ccccc3)C(=O)N2[C@H]1C(=O)O
C[Si](C)(C)O[Si](O)(O)O
CCCCCC/C=C/C=O
CCCCCCCCO[C@@H]1O[C@H](CO)[C@@H](O)[C@H](O)[C@H]1O
CC(C)(Oc1ccc(C2CC2(Cl)Cl)cc1)C(=O)O (stereo not given)
CC(=O)c1ccc2c(c1)CCCC2
O=c1[nH]c(=O)c2[nH]c(=O)[nH]c2[nH]1
CC(=O)c1ccc[nH]1
CC(=O)CC(N)=O
Nc1ccc(Oc2ccc(N)c(N)c2)cc1
C#CC1(O)CC[C@H]2[C@@H]3CCC4=CCCC[C@@H]4[C@H]3CC[C@@]21C (stereo not given in full)
